Source: PMC7862700, “An all-to-all approach to the identification of sequence-specific readers for epigenetic DNA modifications on cytosine”

Assays:
Assay in all cases: DAPPL (digital affinity profiling via proximity ligation, sequencing); 10 mM Tris-HCl pH 7.5, 50 mM NaCl, 1 mM DTT, 4% glycerol, room temperature, 30 min; GST-TFs on glutathione beads, 16-mer random dsDNA library, 0.1% formaldehyde crosslink after washing; high values mean tight binding
Settings in all cases: protein: recombinant; tags: N-terminal GST; dsDNA, one strand shown
[1] = molecular target: T1, ERF (Homo sapiens, UniProt P50548 1-548)
T1 sequence: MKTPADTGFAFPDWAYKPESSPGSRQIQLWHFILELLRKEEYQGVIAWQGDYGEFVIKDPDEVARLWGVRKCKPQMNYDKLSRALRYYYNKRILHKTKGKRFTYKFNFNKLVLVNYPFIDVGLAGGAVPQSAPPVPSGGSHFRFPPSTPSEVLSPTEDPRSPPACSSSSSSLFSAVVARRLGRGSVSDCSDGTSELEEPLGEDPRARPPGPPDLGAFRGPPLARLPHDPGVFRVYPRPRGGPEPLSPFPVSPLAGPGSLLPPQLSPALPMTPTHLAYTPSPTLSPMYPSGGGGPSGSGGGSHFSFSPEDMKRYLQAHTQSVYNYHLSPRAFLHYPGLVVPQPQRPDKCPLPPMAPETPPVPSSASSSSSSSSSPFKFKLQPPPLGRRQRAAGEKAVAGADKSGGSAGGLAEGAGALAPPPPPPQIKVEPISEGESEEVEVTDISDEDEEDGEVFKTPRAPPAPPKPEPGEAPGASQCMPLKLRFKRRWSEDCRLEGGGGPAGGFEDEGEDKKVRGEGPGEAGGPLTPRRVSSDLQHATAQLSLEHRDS
Method in brief: (§1)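 GST fusions of human transcription factors were expressed in yeast and captured with glutathione beads. Once given DNA barcodes and pooled alongside a tag-only sample, they were incubated for 30 min at room temperature with 200 nmole of a random double-stranded 16-mer DNA library in Tris/NaCl/DTT/glycerol buffer, then washed, crosslinked (0.1% formaldehyde), proximity-ligated, PCR-amplified and sequenced on an Illumina NextSeq500. The binding signal of each hexamer is its read frequency for a factor divided by its frequency for the tag-only sample.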

[2] = molecular target: T2, ETV3L (Homo sapiens, UniProt Q6ZN32 1-361)
T2 sequence: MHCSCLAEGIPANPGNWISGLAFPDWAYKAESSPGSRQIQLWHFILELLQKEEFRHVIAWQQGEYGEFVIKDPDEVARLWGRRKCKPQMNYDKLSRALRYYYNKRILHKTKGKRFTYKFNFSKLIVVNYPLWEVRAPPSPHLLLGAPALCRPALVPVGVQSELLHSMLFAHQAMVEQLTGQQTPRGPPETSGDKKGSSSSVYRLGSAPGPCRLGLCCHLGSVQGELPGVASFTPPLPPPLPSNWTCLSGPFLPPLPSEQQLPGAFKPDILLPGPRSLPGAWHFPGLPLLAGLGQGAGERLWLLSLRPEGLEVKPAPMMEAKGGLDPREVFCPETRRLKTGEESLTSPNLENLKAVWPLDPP
Method in brief: as §1

[3] = molecular target: T3, ETS2 (Homo sapiens, UniProt P15036 1-469)
T3 sequence: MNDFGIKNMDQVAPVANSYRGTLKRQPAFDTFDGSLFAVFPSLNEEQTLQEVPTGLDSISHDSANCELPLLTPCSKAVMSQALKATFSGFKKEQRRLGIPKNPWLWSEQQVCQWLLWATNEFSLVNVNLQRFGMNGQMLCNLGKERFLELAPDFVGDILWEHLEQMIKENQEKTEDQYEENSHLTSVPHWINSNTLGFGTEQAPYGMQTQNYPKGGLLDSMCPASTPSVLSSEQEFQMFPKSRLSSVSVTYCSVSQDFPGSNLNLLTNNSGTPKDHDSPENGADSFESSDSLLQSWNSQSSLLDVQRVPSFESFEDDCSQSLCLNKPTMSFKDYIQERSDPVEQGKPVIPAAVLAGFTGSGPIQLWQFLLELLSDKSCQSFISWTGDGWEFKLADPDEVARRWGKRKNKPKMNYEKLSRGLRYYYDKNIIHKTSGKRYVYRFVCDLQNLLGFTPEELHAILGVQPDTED
Method in brief: as §1

[4] = molecular target: T4, SPDEF (Homo sapiens, UniProt O95238 1-335)
T4 sequence: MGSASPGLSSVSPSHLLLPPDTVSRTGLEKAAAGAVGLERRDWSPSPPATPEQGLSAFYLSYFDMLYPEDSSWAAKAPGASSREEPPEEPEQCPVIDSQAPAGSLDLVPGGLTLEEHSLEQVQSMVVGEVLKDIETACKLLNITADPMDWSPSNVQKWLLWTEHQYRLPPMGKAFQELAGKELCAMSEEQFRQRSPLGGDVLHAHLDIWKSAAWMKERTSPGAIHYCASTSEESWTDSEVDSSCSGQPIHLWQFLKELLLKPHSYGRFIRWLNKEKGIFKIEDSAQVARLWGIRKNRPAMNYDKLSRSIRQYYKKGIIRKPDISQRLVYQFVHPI
Method in brief: as §1

[5] = molecular target: T5, ETV7 (Homo sapiens, UniProt Q9Y603 1-341)
T5 sequence: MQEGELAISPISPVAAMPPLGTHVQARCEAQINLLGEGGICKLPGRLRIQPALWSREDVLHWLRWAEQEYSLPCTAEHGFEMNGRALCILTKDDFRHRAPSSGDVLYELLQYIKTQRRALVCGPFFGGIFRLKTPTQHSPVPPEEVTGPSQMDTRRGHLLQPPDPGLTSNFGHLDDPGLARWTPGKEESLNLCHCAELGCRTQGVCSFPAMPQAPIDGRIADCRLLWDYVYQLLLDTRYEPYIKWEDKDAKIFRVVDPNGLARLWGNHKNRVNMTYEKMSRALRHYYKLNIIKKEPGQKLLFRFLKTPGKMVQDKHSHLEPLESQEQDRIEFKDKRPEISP
Method in brief: as §1

[6] = molecular target: T6, ELF5 (Homo sapiens, UniProt Q9UKW6-2 1-255)
T6 sequence: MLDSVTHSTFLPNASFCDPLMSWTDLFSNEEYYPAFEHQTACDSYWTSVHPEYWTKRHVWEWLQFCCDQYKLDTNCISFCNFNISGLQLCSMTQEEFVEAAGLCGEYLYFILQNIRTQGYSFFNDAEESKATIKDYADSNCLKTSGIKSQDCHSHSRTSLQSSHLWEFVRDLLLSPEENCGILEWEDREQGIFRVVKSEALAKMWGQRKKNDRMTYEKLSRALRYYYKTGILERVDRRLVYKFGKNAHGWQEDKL
Method in brief: as §1

[7] = molecular target: T7, ETV3 (Homo sapiens, UniProt P41162-2 1-143)
T7 sequence: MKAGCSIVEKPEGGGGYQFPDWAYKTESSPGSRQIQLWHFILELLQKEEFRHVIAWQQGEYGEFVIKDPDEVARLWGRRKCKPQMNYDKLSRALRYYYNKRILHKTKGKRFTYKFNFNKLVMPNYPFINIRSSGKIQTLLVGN
Method in brief: as §1

[8] = molecular target: ETV6 (Homo sapiens, UniProt P41212 1-452)
Method in brief: as §1

ETV6, sequence (P41212 whole entry): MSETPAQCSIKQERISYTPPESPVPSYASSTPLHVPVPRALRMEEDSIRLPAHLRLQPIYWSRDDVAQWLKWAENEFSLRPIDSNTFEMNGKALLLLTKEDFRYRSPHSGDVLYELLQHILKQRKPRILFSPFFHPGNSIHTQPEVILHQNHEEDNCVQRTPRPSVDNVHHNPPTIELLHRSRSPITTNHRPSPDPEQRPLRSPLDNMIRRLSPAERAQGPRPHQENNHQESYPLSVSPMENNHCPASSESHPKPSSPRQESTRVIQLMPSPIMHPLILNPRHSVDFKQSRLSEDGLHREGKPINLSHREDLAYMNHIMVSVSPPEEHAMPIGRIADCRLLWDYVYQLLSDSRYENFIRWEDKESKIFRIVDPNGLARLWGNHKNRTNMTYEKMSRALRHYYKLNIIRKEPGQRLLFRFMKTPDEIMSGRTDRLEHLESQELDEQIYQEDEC

| Sequence | binding signal [1] | binding signal [2] | binding signal [3] | binding signal [4] | binding signal [5] | binding signal [6] | binding signal [7] | binding signal [8] |
| --- | --- | --- | --- | --- | --- | --- | --- | --- |
| TCTCAA | 1.22 fold enrichment (6-mer frequency, TF over GST control) | 1.28 fold enrichment (6-mer frequency, TF over GST control) | 1.25 fold enrichment (6-mer frequency, TF over GST control) | 1.23 fold enrichment (6-mer frequency, TF over GST control) | 1.17 fold enrichment (6-mer frequency, TF over GST control) | 1.15 fold enrichment (6-mer frequency, TF over GST control) | 1.3 fold enrichment (6-mer frequency, TF over GST control) | 1.27 fold enrichment (6-mer frequency, TF over GST control) |
| GTAATG | 1.12 fold enrichment (6-mer frequency, TF over GST control) | 1.11 fold enrichment (6-mer frequency, TF over GST control) | 1.07 fold enrichment (6-mer frequency, TF over GST control) | 1.15 fold enrichment (6-mer frequency, TF over GST control) | 1.05 fold enrichment (6-mer frequency, TF over GST control) | 1.1 fold enrichment (6-mer frequency, TF over GST control) | – | 1.03 fold enrichment (6-mer frequency, TF over GST control) |
| AATAAC | 1.33 fold enrichment (6-mer frequency, TF over GST control) | 1.22 fold enrichment (6-mer frequency, TF over GST control) | 1.27 fold enrichment (6-mer frequency, TF over GST control) | 1.21 fold enrichment (6-mer frequency, TF over GST control) | 1.25 fold enrichment (6-mer frequency, TF over GST control) | 1.31 fold enrichment (6-mer frequency, TF over GST control) | 1.23 fold enrichment (6-mer frequency, TF over GST control) | 1.36 fold enrichment (6-mer frequency, TF over GST control) |
| TACTTA | 1.29 fold enrichment (6-mer frequency, TF over GST control) | 1.2 fold enrichment (6-mer frequency, TF over GST control) | 1.25 fold enrichment (6-mer frequency, TF over GST control) | 1.14 fold enrichment (6-mer frequency, TF over GST control) | 1.21 fold enrichment (6-mer frequency, TF over GST control) | 1.14 fold enrichment (6-mer frequency, TF over GST control) | 1.17 fold enrichment (6-mer frequency, TF over GST control) | 1.28 fold enrichment (6-mer frequency, TF over GST control) |
| TCGAAT | 1.13 fold enrichment (6-mer frequency, TF over GST control) | 1.09 fold enrichment (6-mer frequency, TF over GST control) | 1.06 fold enrichment (6-mer frequency, TF over GST control) | 1.09 fold enrichment (6-mer frequency, TF over GST control) | 1.23 fold enrichment (6-mer frequency, TF over GST control) | 1.02 fold enrichment (6-mer frequency, TF over GST control) | – | 1.13 fold enrichment (6-mer frequency, TF over GST control) |
| CCTGTG | 1.08 fold enrichment (6-mer frequency, TF over GST control) | 1.02 fold enrichment (6-mer frequency, TF over GST control) | 1.03 fold enrichment (6-mer frequency, TF over GST control) | 1.02 fold enrichment (6-mer frequency, TF over GST control) | 1.07 fold enrichment (6-mer frequency, TF over GST control) | 1.06 fold enrichment (6-mer frequency, TF over GST control) | 1.07 fold enrichment (6-mer frequency, TF over GST control) | 1.06 fold enrichment (6-mer frequency, TF over GST control) |
| TGTCTG | 1.09 fold enrichment (6-mer frequency, TF over GST control) | 1.05 fold enrichment (6-mer frequency, TF over GST control) | 1.09 fold enrichment (6-mer frequency, TF over GST control) | 1.15 fold enrichment (6-mer frequency, TF over GST control) | 1.02 fold enrichment (6-mer frequency, TF over GST control) | 1.15 fold enrichment (6-mer frequency, TF over GST control) | – | 1.12 fold enrichment (6-mer frequency, TF over GST control) |
